In PubChem BioAssay (NCATS):
Values joined by “and” are separate entries in the source; they are usually repeats but may differ in a detail not shown here. Equal values may be shown once. Inconclusive results are not listed. More than one record can exist for a structure, and the calls need not agree. Active and inactive are the calls of the source. The call rests on the fitted dose curve; in most records, active means well fitted curve in the direction sought with a large enough effect; inconclusive means small, poorly fitted or top-dose-only effect, or another doubt; inactive means no such curve, though single readings can be large; an effect the other way counts as inactive or inconclusive.

What was measured:
[1] = biological target: Cytochrome P450 3A7 (Homo sapiens) (UniProt P24462); experiment: Cytochrome P450 family 3 subfamily A member 7 (CYP3A7) small molecule antagonists: luciferase biochemical qHTS assay (AID 1963596); further: on the % scale 0 is the no-effect control and ±100 the full control effect; nearly all actives have a fitted effect of over 40% in size
Cytochrome P450 3A7 (Homo sapiens), sequence (P24462 whole entry, looked up): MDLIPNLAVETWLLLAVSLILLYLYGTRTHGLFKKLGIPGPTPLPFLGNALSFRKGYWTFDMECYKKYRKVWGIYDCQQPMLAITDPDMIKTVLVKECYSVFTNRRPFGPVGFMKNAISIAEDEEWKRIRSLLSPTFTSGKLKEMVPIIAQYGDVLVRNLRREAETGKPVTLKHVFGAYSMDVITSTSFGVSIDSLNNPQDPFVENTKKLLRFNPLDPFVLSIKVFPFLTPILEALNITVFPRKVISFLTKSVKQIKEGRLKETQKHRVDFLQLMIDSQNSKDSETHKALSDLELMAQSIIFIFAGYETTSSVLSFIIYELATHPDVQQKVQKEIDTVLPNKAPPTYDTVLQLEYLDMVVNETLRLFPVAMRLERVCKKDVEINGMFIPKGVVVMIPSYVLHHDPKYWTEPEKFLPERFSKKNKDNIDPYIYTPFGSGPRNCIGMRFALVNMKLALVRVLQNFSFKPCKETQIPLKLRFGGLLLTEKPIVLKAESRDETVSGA
Method in brief: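 In this luminescent screen, enzyme and proluciferin substrate meet test compound for 10 min before NADPH regeneration solution drives a 1 h room-temperature reaction; detection reagent halts turnover and luminescence is read 20 min later.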

[2] = Viability qHTS for spleen associated tyrosine kinase inhibitor (SYKi) naive MV4-11 cells (AID 1963823); further: nearly all actives have a fitted effect of over 40% in size; further: potency means the concentration at half of the fitted maximal effect
Method in brief: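 qHTS, SYK inhibitor-naive MV4-11; 500 cells/well; 72 hr compound exposure, 37 C; CellTiter-Glo added, 10 min RT; luminescence read.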

[3] = Viability qHTS for spleen associated tyrosine kinase inhibitor (SYKi) drug resistant MV4-11 cells (AID 1963824); further: nearly all actives have a fitted effect of over 35% in size; further: potency means the concentration at half of the fitted maximal effect
Method in brief: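 SYK inhibitor-resistant MV4-11 AML cells, 500 per well, added to predispensed compounds and incubated 72 hr at 37 C, 5% CO2. Viability measured by CellTiter-Glo luminescence after 10 min at room temperature.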

[4] = Cellular viability qHTS for adrenocortical cancer (ACC) cell line SW-13 (AID 1963989); settings: SW-13 ACC cells viability, CellTiter-Glo, 48 h; activity (max response): stronger effect = lower value; further: nearly all actives have a fitted effect of over 65% in size; further: potency means the concentration at half of the fitted maximal effect;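 on activity (max response): cells grown in serum-free medium with ITS supplement; on the % scale 0 is the no-effect control and ±100 the full control effect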
Method in brief: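 48 h treatment, SW-13 in ITS/DMEM serum-free; doses up to 46 uM; readout CellTiter-Glo luminescence; curve fit four-parameter logistic.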

[5] = Cellular viability qHTS for adrenocortical cancer (ACC) cell line NCI-H295R (AID 1963990); further: nearly all actives have a fitted effect of over 60% in size; further: potency means the concentration at half of the fitted maximal effect
Method in brief: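 Compound titrations (up to 46 uM final) are applied to NCI-H295R cultures for 48 h at 37C. Viable cell number is estimated by CellTiter-Glo signal, normalised to DMSO and doxorubicin controls.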

O=C1O[C@H]([C@@H](O)CO)C(O)=C1O
inactive: Potency [1] | Potency [2] | Potency [3] | activity (max response) [4] 0.904% | Potency [5]

COc1ccc2c(c1)CCCC2=O
inactive: Potency [1] | Potency [2] | Potency [3] | activity (max response) [4] 14.4% | Potency [5]

CCOC(=O)c1ccc(OCCN2C[C@H](O)[C@@H](O)[C@H](O)[C@H]2CO)cc1
inactive: Potency [1] | Potency [2] | Potency [3] | activity (max response) [4] -1.86% | Potency [5]

CC(=O)CCCCn1c(=O)c2c(ncn2C)n(C)c1=O
inactive: Potency [1] | Potency [2] | Potency [3] | activity (max response) [4] 7.09% | Potency [5]

CC(=O)Nc1nnc(S(N)(=O)=O)s1
inactive: Potency [1] | Potency [2] | Potency [3] | activity (max response) [4] 5.04% | Potency [5]

CC(C)=CCC/C(C)=C/CC/C(C)=C/CCC(=O)OC/C=C(\C)CCC=C(C)C
inactive: Potency [1] | Potency [2] | Potency [3] | activity (max response) [4] 14.2% | Potency [5]

CC1(C)O[C@@H]2C[C@H]3[C@@H]4C[C@H](F)C5=CC(=O)C=C[C@]5(C)[C@@]4(F)[C@@H](O)C[C@]3(C)[C@]2(C(=O)CO)O1
active: Potency [3] 20900 nM
inactive: Potency [1] | Potency [2] | activity (max response) [4] -5.78% and 9.51% | Potency [5]

Cc1nnc(C(C)C)n1C1CC2CCC(C1)N2CC[C@H](NC(=O)C1CCC(F)(F)CC1)c1ccccc1 (stereo not given in full)
inactive: Potency [1] | Potency [2] | Potency [3] | activity (max response) [4] 2.32% | Potency [5]

CC(=O)CCC(=O)O
inactive: Potency [1] | Potency [2] | Potency [3] | activity (max response) [4] 9% | Potency [5]

Cc1ccc(-c2ccc3ncc4c(c3n2)n(C2CCN(C(=O)[C@H](C)O)CC2)c(=O)n4C)cn1
inactive: Potency [1]
active: Potency [2] 65.1 nM | Potency [3] 58 nM | Potency [4] 794 nM | Potency [5] 141 nM

CCOC(=O)C(=O)CCCCCCl
inactive: Potency [1] | Potency [2] | Potency [3] | activity (max response) [4] 1.38% | Potency [5]

CN(C)CCOC(C)(c1ccccc1)c1ccccn1 (stereo not given)
inactive: Potency [1] | Potency [2] | Potency [3] | activity (max response) [4] 14.2% | Potency [5]

C[C@H]1[C@H](NC(=O)/C(=N/OC(C)(C)C(=O)O)c2csc(N)n2)C(=O)N1S(=O)(=O)O (stereo in doubt)
inactive: Potency [1] | Potency [2] | Potency [3] | activity (max response) [4] 8.46% | Potency [5]

CC1(C)CO[C@@H](CC(=O)O)CN1
inactive: Potency [1] | Potency [2] | Potency [3] | activity (max response) [4] 8.37% | Potency [5]

CC1(C)S[C@@H]2[C@H](NC(=O)[C@H](N)c3ccccc3)C(=O)N2[C@H]1C(=O)O
inactive: Potency [1] | Potency [2] | Potency [3] | activity (max response) [4] 9.26% | Potency [5]

Cc1cccc(OCC(O)CNC(C)(C)C)c1C (stereo not given)
inactive: Potency [1] | Potency [2] | Potency [3] | activity (max response) [4] -1.22% | Potency [5]

COc1ccccc1N1CCN(CC(O)COc2cc(OC)c(OC)c(OC)c2)CC1 (stereo not given)
inactive: Potency [1] | Potency [2] | Potency [3] | activity (max response) [4] 13.2% | Potency [5]

COCC(=O)Nc1c(I)c(C(=O)NCC(O)CO)c(I)c(C(=O)N(C)CC(O)CO)c1I (stereo not given)
inactive: Potency [1] | Potency [3] | activity (max response) [4] -3.53% | Potency [5]
active: Potency [2] 0.9 nM

CC(=O)Nc1ccc(C(=O)O)cc1
inactive: Potency [1] | Potency [2] | Potency [3] | activity (max response) [4] 11.7% | Potency [5]

CN(C)[C@@H]1C(=O)C(C(=O)NCN2CCCC2)=C(O)[C@@]2(O)C(=O)C3=C(O)c4c(O)cccc4[C@@](C)(O)C3C[C@@H]12 (stereo not given in full)
inactive: Potency [1] | Potency [2] | Potency [3] | activity (max response) [4] -7.75% | Potency [5]

Oc1ccccc1-c1nnco1
inactive: Potency [1] | Potency [2] | Potency [3] | activity (max response) [4] 12.7% | Potency [5]

COc1ccc(CN(CCN(C)C)c2ncccn2)cc1
inactive: Potency [1] | Potency [2] | Potency [3] | activity (max response) [4] -7.84% | Potency [5]

NC(=Nc1ccccc1)Nc1ccccc1
38.6 µM (active) and inactive: Potency [2]
active: Potency [3] 34400 nM
inactive: Potency [1] | activity (max response) [4] -1.07% | Potency [5]

Cc1c(C(=O)NCCO)[n+](=O)c2ccccc2n1[O-]
inactive: Potency [1] | Potency [2] | Potency [3] | activity (max response) [4] 7.59% | Potency [5]

COc1cc(C(=O)NCc2ccc(OCCN(C)C)cc2)cc(OC)c1OC
inactive: Potency [1] | Potency [2] | Potency [3] | activity (max response) [4] -6.7% | Potency [5]

COc1ccc(OC)c(C(O)CNC(=O)CN)c1 (stereo not given)
inactive: Potency [1] | Potency [2] | Potency [3] | activity (max response) [4] 12.3% | Potency [5]

CCOC(=O)C(O)c1ccccc1 (stereo not given)
inactive: Potency [1] | Potency [2] | Potency [3] | activity (max response) [4] 4.7% | Potency [5]

CCn1cc(C(=O)O)c(=O)c2cnc(N3CCNCC3)nc21
inactive: Potency [1] | Potency [2] | activity (max response) [4] 3.41% | Potency [5]
active: Potency [3] 2990 nM

C=Cc1c(C)c2cc3[nH]c(cc4nc(cc5nc(cc1[nH]2)C(C)=C5CCC(=O)O)C(CCC(=O)O)=C4C)c(C)c3C=C
inactive: Potency [1] | Potency [2] | Potency [3] | activity (max response) [4] -8.14% | Potency [5]

C[N+](C)(C)CCOC(=O)CCC(=O)OCC[N+](C)(C)C
inactive: Potency [1] | Potency [2] | Potency [3] | activity (max response) [4] 11.2% | Potency [5]
